Reference: PubChem BioAssay (NCI)
The panel holds about 79,000 compounds, 15% with a hit somewhere; the sample as a whole holds those more often. A number with no mark means an inactive call. Calls of active or inactive are those of the source. Rule as the data show it: active = growth inhibition above about 70%; inactive = the rest.

Assay: NCI Yeast Anticancer Drug Screen. Data for the wt2 strain (AID 169);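 also: 0% = growth of vehicle-treated yeast cultures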
Settings: S. cerevisiae wt2 strain growth inhibition; at 11.0 µM; active compounds read high
Method in brief: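 Genetically defined yeast strains from a DNA-repair/cell-cycle panel were used. Compound-exposed yeast growth was measured, and the inhibition was calculated relative to vehicle treatment.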

Compound	growth inhibition
Cc1cccc2c(C(O)CBr)cc(-c3ccc(Cl)cc3)nc12 (centres undefined)	98% (active)
CN(C)C[C@H]1CC[C@@H](CN(C)C)C1=O	-40%
CC1=C(SCCO)C(=O)c2ccccc2C1=O	3%
COC(=O)CCNc1c2ccccc2nc2cccc([N+](=O)[O-])c12	85% (active)
CC(/C=C/c1ccc2c(c1)OCO2)[N+](=O)[O-] (centres undefined)	100% (active)
COC(=O)C1=C(C)NC(C)=C(C(=O)OCCCN2CCC(c3ccccc3)(c3ccccc3)CC2)C1c1cccc([N+](=O)[O-])c1 (centres undefined)	98% (active)
CCOC(=O)c1cnc2c(C(F)(F)F)cccc2c1N=[N+]=[N-]	2%
O=[N+]([O-])c1cc2no[n+]([O-])c2cc1N1CCCCC1	99% (active)
COC(=O)c1ccc(NCC2=CC(=O)C=CC2=O)cc1O	94% (active)
S=C(Nc1ccc(Cl)c(Cl)c1)SCc1ccc2c(c1)OCO2	100% (active)
O=S(=O)(CCCl)c1ccccc1Cl	64%
CN(C)c1ccc(Sc2ccc3nc(N)nc(N)c3c2)cc1	9%
CC(C)C1=CCC2C(=C1)CCC1C(C)(C(=O)O)CCCC21C (centres undefined) (tested in a mixture with another compound)	-56%
Cc1ccc(S(=O)(=O)Oc2cc(Cl)c(Cl)cc2Cl)cc1	-14%
CSC(=S)Nc1cc(C)ccn1	23%
CC(C)c1cc(C(C)C)c(O)c(C([O-])[O-])c1.CC(C)c1cc(C(C)C)c(O)c(C([O-])[O-])c1.CC(C)c1cc(C(C)C)c(O)c(C([OH2+])[OH2+])c1.CC(C)c1cc(C(C)C)c(O)c(C([OH2+])[OH2+])c1.[Cu+2].[Cu+2].[OH3+].[OH3+]	32%

Compound	growth inhibition
CC(Br)C(=O)c1ccc2cc(Br)c3ccccc3c2c1 (centres undefined)	-1%
O=C(Nc1ccccc1)OCCc1ccc(Cl)c(Cl)c1	5%
O=Cc1cccc2ccc3ccccc3c12	-3%
CC1(Cl)CC(O)C2(CC1Br)C1(C)OC1C1OC1(Br)C2(C)C (centres undefined)	-1%
Cc1cc(O)cc(O)c1N=Nc1ccc([N+](=O)[O-])cc1	-4%
CCCCCCCCCCCCCC[N+](C)(CC(=O)[O-])Cc1ccccc1 (centres undefined)	100% (active)
CC1=NN(c2cccc(Cl)c2)C(=O)C1	-15%
CC(=O)OCc1ccc(O)c(C=O)c1	-28%
Cc1ccc2ccc3cccc4ccc1c2c34	-3%
Cc1nc(-[n+]2nc(-c3ccncc3)nn2-c2ccccc2)sc1C	18%
C(CCSC1=NCCN1)CSC1=NCCN1 (tested in a mixture with another compound)	63%
CCCCCCCCCCC(=O)Cl	-4%
COC1C=COC2(C)Oc3c(C)c(O)c4c(c3C2=O)/C(=N/C2CCC(O)OC2C)C=C(NC(=O)/C(C)=C\C(=O)C2CC2C(O)C(C)C(O)C(C)C(OC(C)=O)C1C)C4=O (centres undefined)	0%
O=C1CSC(/C=C/c2ccccc2)N1c1ccc(-c2ccc(-n3c(-c4ccccc4)nc4ccccc4c3=O)cc2)cc1 (centres undefined)	-4%
Brc1ccc(-c2cc3c(cc2C2SCCS2)OCO3)cc1	-15%
Oc1ccc2ccccc2c1C(c1ccc(Cl)cc1)c1c(O)ccc2ccccc12	-20%

Same assay, conditions: S. cerevisiae wt2 strain growth inhibition; at 33.0 µM; active compounds read high

Compound	growth inhibition
Cc1cccc2c(C(O)CBr)cc(-c3ccc(Cl)cc3)nc12 (centres undefined)	96% (active)
CN(C)C[C@H]1CC[C@@H](CN(C)C)C1=O	7%
CC1=C(SCCO)C(=O)c2ccccc2C1=O	18%
COC(=O)CCNc1c2ccccc2nc2cccc([N+](=O)[O-])c12	97% (active)
CC(/C=C/c1ccc2c(c1)OCO2)[N+](=O)[O-] (centres undefined)	100% (active)
COC(=O)C1=C(C)NC(C)=C(C(=O)OCCCN2CCC(c3ccccc3)(c3ccccc3)CC2)C1c1cccc([N+](=O)[O-])c1 (centres undefined)	97% (active)
CCOC(=O)c1cnc2c(C(F)(F)F)cccc2c1N=[N+]=[N-]	68%
O=[N+]([O-])c1cc2no[n+]([O-])c2cc1N1CCCCC1	99% (active)
COC(=O)c1ccc(NCC2=CC(=O)C=CC2=O)cc1O	97% (active)
S=C(Nc1ccc(Cl)c(Cl)c1)SCc1ccc2c(c1)OCO2	100% (active)
O=S(=O)(CCCl)c1ccccc1Cl	98% (active)
CN(C)c1ccc(Sc2ccc3nc(N)nc(N)c3c2)cc1	7%
CC(C)C1=CCC2C(=C1)CCC1C(C)(C(=O)O)CCCC21C (centres undefined) (tested in a mixture with another compound)	63%
Cc1ccc(S(=O)(=O)Oc2cc(Cl)c(Cl)cc2Cl)cc1	-9%
CSC(=S)Nc1cc(C)ccn1	23%
CC(C)c1cc(C(C)C)c(O)c(C([O-])[O-])c1.CC(C)c1cc(C(C)C)c(O)c(C([O-])[O-])c1.CC(C)c1cc(C(C)C)c(O)c(C([OH2+])[OH2+])c1.CC(C)c1cc(C(C)C)c(O)c(C([OH2+])[OH2+])c1.[Cu+2].[Cu+2].[OH3+].[OH3+]	70% (active)

Compound	growth inhibition
CC(Br)C(=O)c1ccc2cc(Br)c3ccccc3c2c1 (centres undefined)	3%
O=C(Nc1ccccc1)OCCc1ccc(Cl)c(Cl)c1	24%
O=Cc1cccc2ccc3ccccc3c12	26%
CC1(Cl)CC(O)C2(CC1Br)C1(C)OC1C1OC1(Br)C2(C)C (centres undefined)	62%
Cc1cc(O)cc(O)c1N=Nc1ccc([N+](=O)[O-])cc1	26%
CCCCCCCCCCCCCC[N+](C)(CC(=O)[O-])Cc1ccccc1 (centres undefined)	60%
CC1=NN(c2cccc(Cl)c2)C(=O)C1	8%
CC(=O)OCc1ccc(O)c(C=O)c1	-11%
Cc1ccc2ccc3cccc4ccc1c2c34	-2%
Cc1nc(-[n+]2nc(-c3ccncc3)nn2-c2ccccc2)sc1C	50%
C(CCSC1=NCCN1)CSC1=NCCN1 (tested in a mixture with another compound)	99% (active)
CCCCCCCCCCC(=O)Cl	-2%
COC1C=COC2(C)Oc3c(C)c(O)c4c(c3C2=O)/C(=N/C2CCC(O)OC2C)C=C(NC(=O)/C(C)=C\C(=O)C2CC2C(O)C(C)C(O)C(C)C(OC(C)=O)C1C)C4=O (centres undefined)	28%
O=C1CSC(/C=C/c2ccccc2)N1c1ccc(-c2ccc(-n3c(-c4ccccc4)nc4ccccc4c3=O)cc2)cc1 (centres undefined)	5%
Brc1ccc(-c2cc3c(cc2C2SCCS2)OCO3)cc1	13%
Oc1ccc2ccccc2c1C(c1ccc(Cl)cc1)c1c(O)ccc2ccccc12	16%
